# Source: PubChem
# SMARCA2 act: SMARCA2 function activation, primary screen. MG213 cells, MMTV-luciferase reporter, dexamethasone, overnight. activation, % at 9.1 µM. actives 1% (n = 370,000). AID 652017; in the data active = activation above about 7.8%;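 also: 0% = vehicle wells and 100% = reference activator wells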
# hgDAF-12 ag: agonists of H. glycines DAF-12 nuclear receptor; actives 1.8% (n = 370,000); AID 687014; HEK293 GAL4-hgDAF12 UAS-luciferase reporter, agonist luminescence; normalized to butyrate control; activation, % at 6.8 µM;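 active = activation above a cutoff set at the mean of all screened compounds plus 3 SD, cut at about 10% in these data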;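 also: 0% = DMSO wells and 100% = sodium butyrate wells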
# ssDAF-12 act: activates DAF-12 receptor from parasite S. stercoralis; HEK293 ssDAF-12/GRIP1 lit1-tk-luc reporter, luminescence; % of 3 µM dafachronic acid response; activation, % at 6.8 µM; actives 1% (n = 370,000); AID 652126;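 active = activation above the mean over all tested compounds plus 3 SD, cut at about 0.9% in these data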;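 also: 0% = DMSO-only wells and 100% = 3 µM delta7-dafachronic acid wells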
# DAX1 inh: inhibitors of DAX1 repression of SF-1 activated StAR promoter | actives 1.1% (n = 370,000) | HEK293T StAR-luciferase reporter, SF-1/DAX-1 repression relief | inhibition, % at 6.8 µM | AID 652010;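 active = inhibition above the mean over all tested compounds plus 3 SD, cut at about 3.6% in these data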;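 also: 0% = DAX-1 cells with DMSO and 100% = cells lacking DAX-1 with DMSO; higher inhibition means more luminescence from relief of DAX-1 repression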
# hcDAF12 agonist: activates DAF-12 receptor from parasite H. contortus. HEK293 hcDAF-12 lit1-tk-luc reporter, luminescence; 0% DMSO, 100% Δ7-dafachronic acid. activation, % at 6.8 µM. actives 1.4% (n = 370,000);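 active = activation above the mean of all tested compounds plus 3 SD, cut at about 5.5% in these data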;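 also: 100% = response to 3 µM Δ7-dafachronic acid high control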
# Starred values were filed as active, the others as inactive; · = no result given. Sampled rows, rich in hits. Any-hit rate of the full collection: about 4.2%.
SMILES,SMARCA2 act,hgDAF-12 ag,ssDAF-12 act,DAX1 inh,hcDAF12 agonist
COc1ccc(Nc2nc3cc(-c4ccsc4)sc3c(=O)n2C)cc1OC,3.4,2.1,-1.2,-1.9,-1.2
COc1ccc(CN2C/C(=C/c3ccccc3)N3C(=O)C[C@@H](c4ccc5ccccc5c4)N=C23)c(OC)c1,-3.5,1.8,-1.7,-0.9,-2.6
Cc1cccc(C2=NN(c3ccccc3)[C@@H](C(=O)N3CCOC3=O)[C@@H]2C)c1,0.5,1.9,-0.8,3.7*,2.1
COC(=O)[C@]12C[C@H](CC(=O)N3CCC(c4ccccc4)CC3)C(=O)N(Cc3ccccc3)C1=C[C@H](C(C)C)O[C@@H]2C1CC1,-7.1,0.9,-1.1,-0.2,0.5
COC(=O)NNC(=O)c1ccccc1OC,-1.1,-1.1,-0.6,1.1,6.2*
Cc1ccc(OCC(=O)N/N=C\c2ccc(O)cc2)c([N+](=O)[O-])c1,-2.9,0.9,-1.5,-0.1,-1.5
C/C(=N\NC(=O)c1cccc(O)c1)c1cccc(NC(=O)c2ccc(F)cc2)c1,3.5,6.0,0.6,4.3*,0.0
Cc1cc(C)nc(Nc2ccccc2F)n1,-0.7,-1.6,-1.2,-0.2,-1.0
Nc1ccc2nc(-c3ccccc3)[nH]c2c1,0.1,8.9,1.7*,2.1,3.8
CCc1ccccc1NC(=O)C/C(C)=N/NC(=O)COc1ccccc1C,-0.9,1.0,-0.6,0.0,0.3
COCC1CN(CCc2ccc(F)cc2)S(=O)(=O)c2c(F)cccc2O1 (stereo not drawn),-1.6,-0.3,0.2,-1.2,-0.9
CCOc1ccc(OCCN2CCCCC2)cc1,0.4,5.7,-0.1,0.1,0.3
COc1cc(/C=C(/C(=O)c2cccs2)c2nc3ccccc3[nH]2)ccc1O,2.8,10.8*,-0.8,-2.6,1.7
COC(=O)c1ccc(NC(=O)Nc2ccccc2F)cc1,0.9,11.9*,0.3,3.3,5.3
COC(=O)c1ccc(NC(=O)Nc2ccccc2C)cc1,1.4,11.9*,-1.6,0.2,-1.8
Cc1sc(NC(=O)c2ccc(F)cc2)c(CN2CCCCCC2)c1C,3.8,10.8*,0.4,2.2,4.5
COc1ccc2o/c(=N\O)c(C(=O)Nc3ccccc3OC)cc2c1,1.9,5.0,-0.5,0.3,3.1
CCOc1nc(-c2ccccc2Cl)nc2ccccc12,1.1,1.0,-0.8,-0.7,-0.6
O=c1nc2c(O)cccn2c2c1c(=O)[nH]c1ccccc12,-4.3,-1.5,-0.7,1.0,3.3
O=C(NCCc1nnc2ccccn12)c1cccs1,1.0,5.9,-0.7,0.2,0.9
CC(=O)c1ccc(OCc2cc(C(=O)N(C)Cc3ccccn3)no2)cc1,1.6,9.3,1.0*,4.0*,4.2
COc1cc(C(=O)Nc2ccc3c(c2)OCCO3)c(-n2cnnn2)cc1OC,-0.1,-0.9,-1.0,0.5,-1.8
Cc1cc(=O)nc2c3ccccc3n(CC(=O)NC(C)c3ccc4c(c3)OCCO4)n12 (stereo not drawn),-2.0,0.3,0.3,0.4,6.0*
CSCCC(NS(=O)(=O)c1ccc2c(c1)oc(=O)n2C)C(=O)NC1CCN(Cc2ccccc2)CC1 (stereo not drawn),-4.6,10.2,-0.1,1.1,6.4*
Cc1sc2nc(COC(=O)CNC(=O)c3ccc(F)cc3Cl)[nH]c(=O)c2c1C,-4.9,0.0,-0.9,-0.6,-0.9
SMILES,SMARCA2 act,hgDAF-12 ag,ssDAF-12 act,DAX1 inh,hcDAF12 agonist
O=c1c(-c2ccc(O)cc2)coc2cc(OC3OC(CO)C(O)C(O)C3O)cc(O)c12 (stereo not drawn),6.1,7.7,-0.3,0.3,3.6
COC(=O)[C@]12C[C@H](CC(=O)NCc3ccc(C)o3)C(=O)N(Cc3ccc(Cl)cc3Cl)C1=C[C@H](COCc1ccccc1)O[C@@H]2C,-3.4,4.3,-0.9,-1.0,-3.2
Cc1cccc(C)c1NC(=O)C(c1ccccc1)n1c(-c2ccccc2)nc2ccccc21 (stereo not drawn),-0.8,5.3,-0.8,0.1,-1.4
CC1Cc2ccccc2N1C(=O)c1cc2cccnc2n(C)c1=O (stereo not drawn),2.2,3.0,-0.1,1.3,5.6*
Cn1c(SCc2ccccc2Cl)nc2c1c(=O)[nH]c(=O)n2C,-1.1,2.4,1.5*,0.1,-1.3
Cc1ccc(NC(=O)c2ccc3nccnc3c2)c(C)c1,-0.7,11.5*,-0.2,0.5,1.5
CCOC(=O)[C@]12CCCCC/C=C\1N(CCc1ccc(Cl)cc1)C(=O)[C@H]2CC(=O)NCc1ccccc1,-5.0,1.6,-1.4,0.7,-2.6
O=C(Nc1cccc(C(=O)O)c1)Nc1cccc2ccccc12,4.9,3.7,0.8,0.6,3.8
COc1ccc(/C(C)=N/NC(=O)c2ccccc2N)cc1,7.9*,6.7,-0.2,1.3,5.1
O=C(O)CSc1nc2ccccc2[nH]1,5.7,0.4,-0.5,0.6,-0.5
c1ccc2oc(SCc3cn4ccsc4n3)nc2c1,-1.2,9.0,0.7,2.4,3.4
COc1ccc(NC(=O)c2sc(SCc3ccccc3)nc2N)cc1,-1.7,-0.2,-0.6,0.3,-1.0
O=C(Cc1ccccc1F)Nc1cc(S(=O)(=O)N2CCOCC2)ccc1N1CCOCC1,5.0,-0.7,-1.1,0.2,-0.1
CCOc1cc(/C=C2\CCCC(C(=O)C(F)(F)F)=C2O)ccc1O,-2.4,6.7,-0.9,3.7*,-0.7
CC1(C)CC(=O)C=C(c2ccccc2-c2cccc(C(N)=O)c2)C1=O,1.9,-3.5,-0.6,-0.7,1.5
O=C(Nc1ccc(O)c(-c2nc3ccccc3s2)c1)c1cccs1,0.3,-0.1,-1.2,0.2,-1.4
C[C@H]1[C@@H](OC(=O)Nc2ccc(Cl)cc2)CC[C@@]23CCCN2C(=O)CCC[C@@H]13,·,-0.1,-1.5,·,-1.5
Cc1cc(C=C2C(=O)c3ccccc3C2=O)c(C)n1C,1.1,4.3,0.0,0.0,2.1
O=C(N/N=C/c1ccc([N+](=O)[O-])o1)c1cc2ccccc2o1,-8.9,-11.7,-2.6,-4.7,-5.4
CC(C)C[C@@H]1COc2cc(N3CCSCC3)ccc2S(=O)(=O)N1C,-1.3,3.0,-1.4,-1.7,-0.8
Oc1c(/C=N/c2ncn[nH]2)ccc2ccccc12,-0.8,-0.5,1.2*,-0.3,1.9
